From article PMC4336329 (PLoS ONE, 2015) come the findings set out here.

Out of some 310,000 compounds screened, about 14,000 (4.5%) showed an effect of 50% or more. Effects have a minus sign here. For the sample, strong results were picked, then their nearest neighbours and some compounds at random.
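Further: peak tail current of the secondary pulse compared with the same well before compound.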

The target of the assay is human ether-à-go-go-related gene (hERG) potassium channel (human, UniProt Q12809). The experiment in a line: primary screen, population patch clamp on CHO cells stably expressing hERG; higher = less effect of the substance.
Sequence of human ether-à-go-go-related gene (hERG) potassium channel (Q12809 whole entry, looked up): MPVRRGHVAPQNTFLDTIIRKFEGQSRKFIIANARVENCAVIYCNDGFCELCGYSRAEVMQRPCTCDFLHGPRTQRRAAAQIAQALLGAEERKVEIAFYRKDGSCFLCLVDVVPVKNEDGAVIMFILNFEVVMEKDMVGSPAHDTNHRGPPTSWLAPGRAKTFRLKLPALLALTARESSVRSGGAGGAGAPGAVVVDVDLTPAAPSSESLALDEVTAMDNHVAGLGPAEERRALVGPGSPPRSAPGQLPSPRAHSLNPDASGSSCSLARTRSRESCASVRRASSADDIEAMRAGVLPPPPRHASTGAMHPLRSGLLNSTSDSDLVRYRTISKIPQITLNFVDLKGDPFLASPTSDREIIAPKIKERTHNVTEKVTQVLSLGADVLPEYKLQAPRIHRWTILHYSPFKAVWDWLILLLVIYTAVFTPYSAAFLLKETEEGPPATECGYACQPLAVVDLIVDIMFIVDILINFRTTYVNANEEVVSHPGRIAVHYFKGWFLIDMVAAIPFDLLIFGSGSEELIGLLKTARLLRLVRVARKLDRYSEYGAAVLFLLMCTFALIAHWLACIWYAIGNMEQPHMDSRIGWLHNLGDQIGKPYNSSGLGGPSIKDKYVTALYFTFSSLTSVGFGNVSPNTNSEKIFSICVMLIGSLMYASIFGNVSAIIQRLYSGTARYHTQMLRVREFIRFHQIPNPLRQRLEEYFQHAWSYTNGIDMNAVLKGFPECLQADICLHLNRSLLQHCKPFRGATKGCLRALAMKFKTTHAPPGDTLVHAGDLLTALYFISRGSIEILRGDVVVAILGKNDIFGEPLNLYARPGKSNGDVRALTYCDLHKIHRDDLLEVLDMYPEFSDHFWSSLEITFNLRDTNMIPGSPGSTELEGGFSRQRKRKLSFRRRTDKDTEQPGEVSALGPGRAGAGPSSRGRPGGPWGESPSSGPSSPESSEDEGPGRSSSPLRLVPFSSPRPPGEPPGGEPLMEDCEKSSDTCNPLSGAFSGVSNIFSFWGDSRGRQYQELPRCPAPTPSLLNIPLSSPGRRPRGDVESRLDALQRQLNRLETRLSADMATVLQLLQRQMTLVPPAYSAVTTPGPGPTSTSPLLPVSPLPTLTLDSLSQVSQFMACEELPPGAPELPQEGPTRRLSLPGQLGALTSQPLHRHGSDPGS
Regarding `Cc1ccc(Cn2nnnc2CN2CCC(n3nnc4cc(C(F)(F)F)ccc43)CC2)cc1`, the “hERG current change (%, negative = inhibition) at 10uM” value is 2.84%. Next, `Cc1ccc(CNC(=O)CNC(=S)N(Cc2ccccc2)Cc2cccnc2)cc1`: -19.8%. `Cc1ccc(S(=O)(=O)c2c(C)cc(C)[nH]c2=O)cc1`: the “hERG current change (%, negative = inhibition) at 10uM” value is 20.3%. As to `N#Cc1ccccc1CSc1nc2ccsc2c(=O)n1Cc1ccccn1`, the “hERG current change (%, negative = inhibition) at 10uM” value is given as -10.9%. With `Cc1nnc(C)c2c(C)n(C(C)c3ccccc3)c(C)c12` (stereo not drawn) the figure was -20.7%.

As for `CCCCOCCCn1c(N)c(C(=O)OCCOC)c2nc3ccccc3nc21`, the “hERG current change (%, negative = inhibition) at 10uM” value is recorded as -32.9%. For `CC1(C)O[C@@H]1COc1c2ccoc2cc2oc(=O)ccc12`, the “hERG current change (%, negative = inhibition) at 10uM” value is -19.4%. With `Cc1cc([N+](=O)[O-])nn1CCCC(=O)N1CCN(c2ccccc2)CC1` the figure was -21.4%; with `COc1cccc2cc(C(=O)NCCC3=CCCCC3)c(=O)oc12`, 2.79%. With `COc1ccc(-n2c(CN3CCOCC3)nc3ccc([N+](=O)[O-])cc3c2=O)c(OC)c1` the figure was -3.17%; with `COc1ccccc1N1CCN(Cc2ccc(Br)cc2)CC1.O=C(O)C(=O)O`, -70.3%; with `CC(=O)Oc1ccccc1N(C(C)=O)S(=O)(=O)c1ccc2ccccc2c1`, 7.06%. Next, `CC(C)c1ccccc1NC(=O)COC(=O)Cc1c[nH]c2ccccc12`: 7.28%; `CN(C)CCCNC(=O)/C(=C\C=C\c1ccccc1)NC(=O)c1ccc([N+](=O)[O-])cc1`: -71.2%; `CCn1c(Cc2ccccc2)nnc1SCC(=O)OC(C)C`: 0.117%. As for `Cn1c(=O)n(C)c2cc(NC(=O)COc3ccc(Cl)cc3)ccc21`, the “hERG current change (%, negative = inhibition) at 10uM” value was -59.4%. With `COc1ccc(CCC(=O)N2CCN(S(=O)(=O)c3ccc(OC)cc3)CC2)cc1` the figure was -8.45%.

As for `CCN(CC)S(=O)(=O)c1cccc(-c2nnc(SCC(=O)c3cc(C)n(C)c3C)o2)c1`, the “hERG current change (%, negative = inhibition) at 10uM” value is given as -25.5%. With `O=c1c2ccccc2nc(SCc2nc3ccccc3s2)n1CCCO` the figure was -4.88%. Next, `CCC(C)N(CCNC(=O)CC1Oc2ccccc2NC1=O)C1CCCCC1` (stereo not drawn): -57.7%; `Nc1c(C(=O)NCCN2CCOCC2)c2nc3ccccc3nc2n1-c1cccc(F)c1`: -33.2%; `CN(C(=O)N1CCN(c2ccccn2)CC1)c1ccccc1`: 7.47%. With `CCc1nn(CCCC(=O)N2CCC(C)CC2)c(=O)c2cc3occc3n12` the figure was -2.71%; with `O=c1c2[nH]c3ccccc3c2ncn1Cc1ccccn1`, -0.569%. As to `C=CCN1C(=O)c2ccc(C(=O)N3CCN(S(=O)(=O)c4ccccc4Br)CC3)cc2C1=O`, the “hERG current change (%, negative = inhibition) at 10uM” value is given as -41.2%.

As to `O=C(NCc1ccccc1)c1onc(CSc2ccc(F)cc2)c1C(=O)NCCCN1CCOCC1`, the “hERG current change (%, negative = inhibition) at 10uM” value was -73.9%. With `CC(=O)NC1CCN(CC(=O)Nc2cccc([N+](=O)[O-])c2)CC1` the figure was 18.7%; with `COc1ccc(NC(=O)CO/N=C2/CCCc3nonc32)c(OC)c1`, 11.1%. With `O=C(N/C(=C/c1ccccc1)C(=O)N1CCOCC1)c1ccc([N+](=O)[O-])cc1` the figure was -64.2%; with `Oc1ccc(C[C@H]2CNCCN2CCc2cccc3ccccc23)cc1`, -17.7%; with `COc1ccc(/C=C/CN2CCC(CO)(Cc3ccccc3Cl)CC2)cc1`, -79.6%. Consider `Cc1ccc(SCC(=O)OCC(=O)N(C)CC(=O)Nc2ccc(F)cc2)cc1C`, for which the “hERG current change (%, negative = inhibition) at 10uM” value is recorded as -38.7%.

Take `Cc1ccc(OCc2nnc(SCC(=O)c3ccccc3)n2Cc2ccco2)cc1`: the “hERG current change (%, negative = inhibition) at 10uM” value is -47.1%.

On to `O=C(CN1CCN(S(=O)(=O)c2ccc(Cl)cc2)CC1)NC(=O)NC1CCCCC1`, for which the “hERG current change (%, negative = inhibition) at 10uM” value is listed as -27.7%. With `CN1CCC(OC(=O)c2cccc(F)c2)CC1.Cl` the figure was -0.186%. Next, `COc1ccccc1/C=C/C(=O)OCC(=O)c1cc(C)n(C)c1C`: -0.348%; `N#Cc1cnn2c(-c3ccccc3)ccnc12`: 2.49%. As for `CN(C)S(=O)(=O)c1ccc(NC(=O)C2CC(=O)N(Cc3ccccc3Cl)C2)cc1` (stereo not drawn), the “hERG current change (%, negative = inhibition) at 10uM” value is -0.379%. With `Cc1ccc(C)c(N(CC(=O)NN=C2CCCCCCC2)S(C)(=O)=O)c1` the figure was -5.63%; with `CC(=O)c1ccc(Oc2cc(C)nc(-n3nc(C)cc3C)n2)cc1`, -59.9%. As for `O=C(CCl)NNc1nc(-c2ccccc2)c2cc(Cl)ccc2n1`, the “hERG current change (%, negative = inhibition) at 10uM” value is 1.46%. With `C=CCn1c(SCC(=O)N2CCN(c3ccccc3)CC2)nnc1-c1ccco1` the figure was -25.7%.
